The text below walks through data of PubChem BioAssay (NCATS).

The target in test [1] is Lysosomal acid glucosylceramidase (Homo sapiens) (UniProt P04062). The test is described as follows: Glucocerebrosidase-p2 (AID 348; in the data active = potency below about 10 µM; note: potency is the fitted concentration of half-maximal effect). Conditions: purified GBA, blue fluorogenic substrate, 40 min. The essentials: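 Compounds titrated from 0.6 nM upwards against 0.2 nM enzyme in pH 5.9 citric acid/KH2PO4, taurocholate, tween-20; blue fluorogenic substrate 80 uM, 40 min room temperature, stopped and read Ex 365/Em 440 for AC50.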

A short description of test [2]: AP1 Signaling Pathway (AID 357; active = well fitted curve in either direction with a large enough effect, not every such curve was filed as active; note: % is set by controls: 0 for no effect and ±100 for the full control effect). Conditions: ME-180 AP-1-bla reporter, EGF-induced, beta-lactamase ratio, 5 h; at 7.69 µM (top of the series) unless noted. The essentials:
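AP-1-bla ME-180 cells with beta-lactamase reporter under AP-1 response element, stimulated with EC50 EGF; compounds titrated, 5 hours at 37 degrees Celsius. CCF4 read at 460/530 nm ratio; positive and negative modulators judged by AC50.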

Test [3] has as its target Cytochrome P450 1A2 (Homo sapiens) (UniProt P05177). As to the kind of experiment: p450-cyp1a2 (AID 410). Note: potency is the fitted concentration of half-maximal effect. Conditions: recombinant CYP1A2, luciferin-ME demethylation, luminescence; series mostly up to 57 µM. The essentials: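 Human CYP1A2 (20nM) demethylated Luciferin-ME at its Km (100uM) in 100mM KPO4. After 10 min compound preincubation, NADPH regeneration ran the reaction 60 min at room temperature. Luciferin was read by luminescence, normalized to 57 uM furafylline.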

Test [4] is described as follows: NFAT Signaling Pathway (AID 444; active = well fitted curve in either direction with a large enough effect, not every such curve was filed as active;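 note: carbachol stimulus at about its EC50 of 1 µM final; % is set by controls: 0 for no effect and ±100 for the full control effect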). The note with it: Jurkat NFAT-bla M1, carbachol, beta-lactamase ratio, 5 h; at 7.69 µM (top of the series) unless noted. The essentials: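 Jurkat cells carrying an NFAT-driven β-lactamase reporter and co-transfected muscarinic M1 receptor were treated with compound plus carbachol (1 uM final, an EC50 level) for 5 h at 37 °C. CCF4 loading followed for 1 h at RT; 460/530 nm ratio gave %activity.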

Test [5] addresses Glucocorticoid receptor (Homo sapiens) (UniProt P04150). As to the kind of experiment: GR-EFC Redistribution (AID 451). Note: potency is the fitted concentration of half-maximal effect. Conditions: CHO-K1 GR-EFC translocation, beta-gal luminescence, 2 h. The essentials: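 CHO-K1 cells stably expressing nuclear-localized β-gal enzyme acceptor and GR fused C-terminally to the enzyme donor fragment; ligand-driven nuclear translocation restores β-gal by complementation. Compounds titrated up to 46 uM final, 2 h at 37 °C; luminescence read.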

In test [6] the target is Mitogen-activated protein kinase 10 (Mus musculus) (UniProt Q61831). The test is described as follows: JNK3 AlphaScreen Assay (AID 530; active = well fitted curve in either direction with a large enough effect, not every such curve was filed as active;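 note: kinase came from lysate of stimulated human HepG2 cells; signal reports phosphorylation of biotinylated GST-cJun 1-79 at Ser73 with 10 µM ATP; % is set by controls: 0 for no effect and ±100 for the full control effect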). The note with it: JNK3 lysate, c-Jun phosphorylation; series mostly up to 57.1 µM. The essentials:
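JNK3 came from HepG2 lysates pre-activated with IL-1beta and TNF-alpha and phosphorylated biotinylated GST-cJun (1-79) at 10 uM ATP, pH 7.6, room temperature. Compounds were titrated. AlphaScreen signal used anti-phospho-cJun (Ser73) antibody.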
Background: Alpha assays give light when donor and acceptor beads are brought close together.

In test [7] the target is 3',5'-cyclic-AMP phosphodiesterase 4B (Homo sapiens) (UniProt Q07343). As to the kind of experiment: qHTS Assay for Inhibitors of PDE-IV (AID 607; active = well fitted activation curve with a large enough effect in the main read-out, with a control signal flat, not every such curve was filed as active; note: % of control where 0% means no effect). Conditions: HEK293 ACTOne CNG channel cells, membrane potential fluorescence; series mostly up to 22.9 µM. The essentials: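 Live HEK293 cells with a modified cyclic nucleotide-gated (CNG) channel report intracellular cAMP via membrane-potential dye fluorescence (ex 535/em 590 nm). Endogenous PDE-IV was targeted. Compounds were tested at up to 22.9 uM final; RO 20-1724 100 uM served as control.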
For orientation: Quantitative high-throughput screening tests each substance at several concentrations.

Test [8] has as its target Cytochrome P450 3A4 (Homo sapiens) (UniProt P08684). As to the kind of experiment: qHTS Assay for Activators of Cytochrome P450 3A4 (AID 885; active = well fitted curve in the direction sought with a large enough effect; an effect the other way counts as inactive or inconclusive; note: nearly all actives have a fitted effect of over 65% in size). Conditions: recombinant CYP3A4, Luciferin-PPXE luminescence, 60 min; series mostly up to 57.1 µM. The essentials: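 Quantitative HTS format: compounds preincubated with 20nM human CYP3A4 and Luciferin-PPXE substrate at KM, reaction started by NADPH regeneration, stopped after 60 min, luciferase luminescence read 20 min later.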

Test [9] can be described thus: qHTS Assay for Lipid Storage Modulators (AID 1519). Conditions: Drosophila S3 cells, BODIPY lipid droplet/cell ratio, laser cytometry, cells loaded with oleic acid; for activity change, negative = inhibition: at 57.5 µM (top of the series). The essentials: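 Cells seeded at 5,000 per well were treated with compounds over a concentration series and loaded with oleic acid (400 uM, as added). Lipid droplet fluorescence (488 nm excitation, 500-530 nm channel) was read by laser-scanning cytometry and normalized to 20 uM Triacsin C.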

A short description of test [10]: Primary qHTS for small molecule stabilizers of the endoplasmic reticulum resident proteome: Secreted ER Calcium Modulated Protein (SERCaMP) assay (AID 1508630; active = well fitted curve in the direction sought with a large enough effect; an effect the other way counts as inactive or inconclusive; note: % is set by controls: 0 for no effect and ±100 for the full control effect). Conditions: SH-SY5Y GLuc-SERCaMP (Gaussia luciferase released on ER calcium loss) secretion, thapsigargin, luminescence; series mostly up to 38.4 µM. The essentials: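 GLuc-SERCaMP-expressing SH-SY5Y cells, pretreated 16 h with compound, are challenged with thapsigargin to empty ER calcium stores; after 4 h, coelenterazine is added directly to the medium and luminescence is imaged.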

A short description of test [11]: Stat Signaling Pathway (AID 446; active = well fitted curve in either direction with a large enough effect, not every such curve was filed as active). The note with it: ME-180 (cervical carcinoma) SIE beta-lactamase reporter, IL-6 stimulated, 5 h; at 7.69 µM (top of the series) unless noted. The essentials: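 IL-6/STAT signaling read in ME-180 cells via an SIE beta-lactamase reporter. Stimulus was 40 pM IL-6 (its AC50) for 5 hrs, so both activation and inhibition register.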
The target of test [12] is Cytochrome P450 3A4 (Homo sapiens) (UniProt P08684). As to the kind of experiment: qHTS Assay for Inhibitors and Substrates of Cytochrome P450 3A4 (AID 884; active = well fitted curve in the direction sought with a large enough effect; an effect the other way counts as inactive or inconclusive; note: potency is the fitted concentration of half-maximal effect; nearly all actives have a fitted effect of over 50% in size). Conditions: recombinant CYP3A4, Luciferin-PPXE luminescence; series mostly up to 57.1 µM. The essentials:
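20 nM human CYP3A4 with 25 uM Luciferin-PPXE (at KM) in 200 mM KPO4, preincubated 10 min with compound; NADPH regeneration started a 60 min RT reaction. Luciferin detected by luminescence, normalized to 57 uM ketoconazole as full inhibition.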

The target of test [13] is Cytochrome P450 2C19 (Homo sapiens) (UniProt P33261). The test is described as follows: qHTS Assay for Inhibitors and Substrates of Cytochrome P450 2C19 (AID 899; active = well fitted curve in the direction sought with a large enough effect; an effect the other way counts as inactive or inconclusive; note: potency is the fitted concentration of half-maximal effect; nearly all actives have a fitted effect of over 60% in size). Conditions: recombinant CYP2C19, luciferin-H EGE luminescence; series mostly up to 57.1 µM. The essentials:
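NADPH-dependent conversion of Luciferin-H EGE (10uM, at KM) by 5nM enzyme in 50mM KPO4, 60 min at 37C following 10 min compound preincubation. Stopped with luciferin detection buffer; luminescence read after 20 min.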

Test [14] deals with Glucocorticoid receptor (Homo sapiens) (UniProt P04150). As to the kind of experiment: GR-GFP Redistribution (AID 450;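 active = compounds whose dose series gives a full or clear partial fitted curve of increased nuclear translocation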; note: potency is the fitted concentration of half-maximal effect). The note with it: U2OS GR-GFP nuclear translocation, laser cytometry, 2 h.
Test [15] in a line: Confirmation and Secondary Assay for Modulators of Hemoglobin Beta Chain Splicing at IVS2 654 locus (AID 910; active = well fitted curve in the direction sought with a large enough effect; an effect the other way counts as inactive or inconclusive;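 note: per-well total GFP intensity by laser scanning cytometry after 2-day treatment; % of control where 0% means no effect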). Conditions: HeLa EGFP-654 splicing reporter, GFP fluorescence, 48 h; series mostly up to 38.3 µM. The essentials: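 HeLa cells stably carrying EGFP interrupted by mutant beta-globin IVS2-654 intron (CMV-driven) were treated with compound for 2 days at 37C; corrected splicing was scored as total peak GFP intensity per well (488 nm excitation, 500-520 nm emission).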

Test [16] can be described thus: Confirmation and Secondary Assay for Modulators of Hemoglobin Beta Chain Splicing at IVS2 705 locus (AID 930; active = well fitted curve in the direction sought with a large enough effect; an effect the other way counts as inactive or inconclusive;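 note: HeLa cells stably expressing the EGFP-705 splicing reporter; GFP fluorescence per well restored by corrected splicing of the IVS2-705 intron in EGFP; % of control where 0% means no effect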). The note with it: HeLa EGFP-705 splicing reporter, GFP fluorescence, 48 h; series mostly up to 38.3 µM. The essentials:
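Fluorescence gain (488 nm laser, 500-520 nm PMT) reflects restored correct splicing of a mutant IVS2-705 intron inside EGFP in stably transfected HeLa cells after 2-day compound treatment.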

Setting [17] is: measured here: cell count channel max response.
[18] abbreviates: measured here: lipid channel max response.

Inconclusive results are not listed. Calls of active or inactive are those of the source. Unless noted, calls come from the whole dose curve.

Chain of Cytochrome P450 3A4 (Homo sapiens) (P08684 whole entry, looked up): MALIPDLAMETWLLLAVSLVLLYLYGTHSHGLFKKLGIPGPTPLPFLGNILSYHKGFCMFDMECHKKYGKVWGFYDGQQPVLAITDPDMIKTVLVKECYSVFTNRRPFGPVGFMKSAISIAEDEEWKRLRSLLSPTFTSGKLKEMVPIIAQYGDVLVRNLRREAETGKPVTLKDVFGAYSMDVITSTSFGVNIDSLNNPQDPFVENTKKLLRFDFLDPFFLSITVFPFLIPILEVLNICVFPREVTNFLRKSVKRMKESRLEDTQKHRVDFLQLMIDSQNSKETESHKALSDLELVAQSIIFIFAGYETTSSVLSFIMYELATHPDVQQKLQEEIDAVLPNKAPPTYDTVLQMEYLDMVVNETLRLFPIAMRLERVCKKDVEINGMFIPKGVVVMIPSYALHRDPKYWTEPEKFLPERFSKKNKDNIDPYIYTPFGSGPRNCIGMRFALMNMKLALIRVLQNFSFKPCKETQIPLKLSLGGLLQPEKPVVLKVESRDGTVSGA
Chain of Glucocorticoid receptor (Homo sapiens) (P04150 whole entry, looked up, the tested form may be a part): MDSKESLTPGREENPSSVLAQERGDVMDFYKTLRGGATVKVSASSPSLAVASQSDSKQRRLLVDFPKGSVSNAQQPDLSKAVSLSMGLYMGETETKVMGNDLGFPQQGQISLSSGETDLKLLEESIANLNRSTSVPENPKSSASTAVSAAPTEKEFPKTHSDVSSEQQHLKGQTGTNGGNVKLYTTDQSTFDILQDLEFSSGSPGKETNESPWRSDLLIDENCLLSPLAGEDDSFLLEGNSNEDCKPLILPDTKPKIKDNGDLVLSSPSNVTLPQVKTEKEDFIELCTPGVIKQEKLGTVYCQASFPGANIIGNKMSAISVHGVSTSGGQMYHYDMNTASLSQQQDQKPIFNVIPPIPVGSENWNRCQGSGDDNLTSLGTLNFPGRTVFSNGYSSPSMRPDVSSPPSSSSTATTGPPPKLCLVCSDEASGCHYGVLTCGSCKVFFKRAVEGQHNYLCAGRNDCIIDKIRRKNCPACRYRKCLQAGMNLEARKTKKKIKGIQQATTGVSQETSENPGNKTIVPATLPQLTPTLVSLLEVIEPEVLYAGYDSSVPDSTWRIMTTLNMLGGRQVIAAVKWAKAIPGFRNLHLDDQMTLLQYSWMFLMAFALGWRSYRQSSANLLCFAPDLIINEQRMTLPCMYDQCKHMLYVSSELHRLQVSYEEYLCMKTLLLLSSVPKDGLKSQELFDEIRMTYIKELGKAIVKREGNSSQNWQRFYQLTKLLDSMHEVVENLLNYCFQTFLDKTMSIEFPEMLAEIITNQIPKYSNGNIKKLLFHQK
Chain of Lysosomal acid glucosylceramidase (Homo sapiens) (P04062 whole entry, looked up): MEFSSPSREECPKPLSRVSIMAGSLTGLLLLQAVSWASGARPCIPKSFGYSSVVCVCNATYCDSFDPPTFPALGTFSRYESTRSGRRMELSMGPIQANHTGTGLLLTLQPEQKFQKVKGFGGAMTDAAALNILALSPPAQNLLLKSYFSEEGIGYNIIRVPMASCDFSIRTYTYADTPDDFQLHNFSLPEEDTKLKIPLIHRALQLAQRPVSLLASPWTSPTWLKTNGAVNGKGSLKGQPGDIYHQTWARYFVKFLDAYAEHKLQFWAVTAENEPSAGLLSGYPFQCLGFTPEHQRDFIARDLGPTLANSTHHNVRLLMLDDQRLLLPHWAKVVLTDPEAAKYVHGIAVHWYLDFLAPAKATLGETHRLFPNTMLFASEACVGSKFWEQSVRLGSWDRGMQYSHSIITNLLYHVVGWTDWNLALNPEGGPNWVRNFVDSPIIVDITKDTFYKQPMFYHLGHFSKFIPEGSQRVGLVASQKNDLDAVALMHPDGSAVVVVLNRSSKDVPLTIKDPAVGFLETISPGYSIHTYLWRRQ
Chain of Cytochrome P450 1A2 (Homo sapiens) (P05177 whole entry, looked up): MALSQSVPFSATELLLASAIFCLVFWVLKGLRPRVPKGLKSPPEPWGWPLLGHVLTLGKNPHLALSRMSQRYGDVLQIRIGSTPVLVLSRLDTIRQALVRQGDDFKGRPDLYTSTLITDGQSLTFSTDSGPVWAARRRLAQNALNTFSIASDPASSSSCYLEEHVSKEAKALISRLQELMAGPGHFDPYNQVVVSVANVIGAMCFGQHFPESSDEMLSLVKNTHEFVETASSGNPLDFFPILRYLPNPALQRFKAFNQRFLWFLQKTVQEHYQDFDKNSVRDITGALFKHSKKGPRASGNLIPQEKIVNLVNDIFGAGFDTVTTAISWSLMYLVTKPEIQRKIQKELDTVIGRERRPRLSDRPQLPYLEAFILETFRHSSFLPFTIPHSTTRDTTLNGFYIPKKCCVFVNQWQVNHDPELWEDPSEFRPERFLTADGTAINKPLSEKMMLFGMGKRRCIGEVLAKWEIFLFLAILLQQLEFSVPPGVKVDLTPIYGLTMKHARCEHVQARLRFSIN
Chain of Cytochrome P450 2C19 (Homo sapiens) (P33261 whole entry, looked up): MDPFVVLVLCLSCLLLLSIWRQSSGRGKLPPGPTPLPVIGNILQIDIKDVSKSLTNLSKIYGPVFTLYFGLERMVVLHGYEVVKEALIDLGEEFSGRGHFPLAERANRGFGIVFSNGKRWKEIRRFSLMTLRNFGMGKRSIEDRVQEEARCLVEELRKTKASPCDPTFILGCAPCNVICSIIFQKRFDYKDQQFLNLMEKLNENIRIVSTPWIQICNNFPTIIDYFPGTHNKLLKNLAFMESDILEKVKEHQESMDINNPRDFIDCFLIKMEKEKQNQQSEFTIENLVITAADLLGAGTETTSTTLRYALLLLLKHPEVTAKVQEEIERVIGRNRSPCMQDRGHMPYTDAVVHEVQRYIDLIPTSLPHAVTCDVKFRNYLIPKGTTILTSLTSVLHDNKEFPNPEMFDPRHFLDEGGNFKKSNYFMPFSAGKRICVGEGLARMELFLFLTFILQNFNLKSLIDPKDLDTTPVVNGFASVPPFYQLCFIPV
Chain of 3',5'-cyclic-AMP phosphodiesterase 4B (Homo sapiens) (Q07343 whole entry, looked up): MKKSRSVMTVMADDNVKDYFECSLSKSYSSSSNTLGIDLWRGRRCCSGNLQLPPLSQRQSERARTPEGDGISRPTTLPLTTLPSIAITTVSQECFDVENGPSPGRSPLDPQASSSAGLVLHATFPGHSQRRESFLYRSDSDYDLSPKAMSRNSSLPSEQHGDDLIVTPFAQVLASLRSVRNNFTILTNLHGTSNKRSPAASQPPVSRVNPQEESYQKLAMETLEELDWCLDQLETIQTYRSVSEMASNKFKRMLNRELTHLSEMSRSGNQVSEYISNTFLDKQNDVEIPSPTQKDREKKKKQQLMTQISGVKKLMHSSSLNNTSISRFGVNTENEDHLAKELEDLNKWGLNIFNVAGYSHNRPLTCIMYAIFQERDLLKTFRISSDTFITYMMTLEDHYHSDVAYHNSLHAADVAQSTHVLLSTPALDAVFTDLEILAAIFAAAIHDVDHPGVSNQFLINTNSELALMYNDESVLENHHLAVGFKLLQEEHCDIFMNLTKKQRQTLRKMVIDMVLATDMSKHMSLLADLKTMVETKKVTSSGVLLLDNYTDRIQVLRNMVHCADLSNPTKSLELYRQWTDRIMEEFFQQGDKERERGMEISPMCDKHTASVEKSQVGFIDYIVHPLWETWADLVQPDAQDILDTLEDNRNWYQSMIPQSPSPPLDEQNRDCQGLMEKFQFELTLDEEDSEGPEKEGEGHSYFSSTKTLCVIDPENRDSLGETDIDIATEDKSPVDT

Take `O=C(Nc1ccccc1)N1CCC2(CC1)CCN(S(=O)(=O)c1ccccc1)CC2`: the Potency in test [1] is > 11.4 µM (inactive); in test [3], 7.94 µM (active); in test [5], > 46 µM (inactive). Besides, the activity change, negative = inhibition in [2] was -0.036% (inactive); in [4] it was 21.1% (inactive); in test [9] it was 3.55% (inactive). Besides, the result in test [6] was inactive. The Potency entry in test [7], in [8] and in test [10] was “inactive” each time. Also, the results for the max response in test [9] (setting [17]) and in test [9] (setting [18]) were -0.439% and 7.34%, respectively.

`O=S(=O)(c1ccccc1)N1CCC[C@@]2(CCN(c3ccccc3)C2)C1`: the Potency in test [1] was > 11.4 µM (inactive); in test [3], 3.98 µM (active); in test [5], > 46 µM (inactive); in test [12], 5.01 µM (active); in test [13], 0.316 µM (active). For the same compound, the activity change, negative = inhibition in test [2] is -10.1% (inactive); in test [4] it was -13.8% (inactive); in test [9], -16% (inactive). For the same compound, the activity, negative = inhibition in test [11] is -4.22% (inactive). The Potency result in test [8] and in [10] was “inactive” each time. The max response in test [9] (setting [17]) was 5.79%; in test [9] (setting [18]) it was -9.53%.

`Cc1ccccc1-c1cncnc1N(C)Cc1ccco1`: the Potency in [1] was > 11.4 µM (inactive); in test [3] it was 15.8 µM (active); in [14], > 46 µM (inactive); in [5], > 46 µM (inactive); in [13], 5.01 µM (active). In addition, the figures for the activity change, negative = inhibition in test [2] and in [9] were -3.79% (inactive) and 8.25% (inactive), respectively. In addition, the activity, negative = inhibition in [11] is 11.8% (inactive). The compound was classed as inactive in test [6], in test [15] and in [16]. Also, the Potency entry in [7] and in [10] was “inactive” throughout. The max response in test [9] (setting [17]) is -7.61%; in test [9] (setting [18]), 2.41%.

Regarding `O=C(c1ccncc1)N1CCC2(CC1)CN(c1cccc(-c3ccccc3)c1)C2`, the values for the Potency in test [1], in test [3] and in [5] were > 11.4 µM (inactive), 15.8 µM (active) and > 46 µM (inactive), respectively. For the same compound, the values for the activity change, negative = inhibition in test [2], in test [4] and in [9] were -2.83% (inactive), 7.15% (inactive) and -2.24% (inactive), respectively. Moreover, the Potency entry in [8] and in [10] was “inactive” in each case. For the same compound, the values for the max response in test [9] (setting [17]) and in test [9] (setting [18]) were 13.1% and 11.3%, respectively.
